This is an account of results in ChEMBL document CHEMBL4513216, “Probing the Open Global Health Chemical Diversity Library for Multistage-Active Starting Points for Next-Generation Antimalarials” (ACS Infect Dis, 2020).

The structures appear in SMILES notation. Hit rate of the full screen: of about 69,000 compounds, about 8,600 (12%) showed an effect of 50% or more. The list comes from a sample in which strong results are over-represented; it also holds similar structures and randomly drawn compounds.

The assay relates to Plasmodium berghei. The assay can be described thus: Screen against P. berghei liver stage (PbLuc), transformed with Luciferase, at 10uM. It counts as functional, HepG2. As to conditions: tested at 10 uM.
As to `c1snnc1CN1C[C@H]2CCC[C@@H](CN3CCOCC3)[C@H]2C1`, the INHIBITION was determined as -41.8%.
For the compound `CC(NC(=O)NCCCn1ccnc1)c1nncn1C` (stereo not given), the INHIBITION was determined as -6.61%.
Regarding `Cc1cnc2c(S(=O)(=O)NCC3CCOC3)cccc2c1` (stereo not given), the INHIBITION is listed as 3.15%.
For the compound `CNC(=O)CN1CCOC(c2cccc(N)n2)C1` (stereo not given), the INHIBITION was found to be -5.8%.
For `Cc1nc(CN2CCCN(CCCc3ccccc3)CC2)no1` the value was -34.8%; for `O=C(c1cccc(Cl)c1)N1CCCn2c(CN3CCCCC3)nnc2C1`, 55.2%; for `CCN1CCCn2c(nc(CNC(=O)c3ccsc3)cc2=O)C1`, 58%.
As for `CCOCCOCc1cccc(CNc2cncc(-n3cccn3)n2)c1`, the INHIBITION was 24.2%.
With `CCCc1nc(N2CCC(C)CC2)c2c(n1)c(C)nn2CC` the figure was 12.3%; with `CC[C@H]1N(C)CCC[C@]12CCC(=O)N2Cc1ccncc1`, 43.2%.
In the case of `Cc1nc(C)n(CC2CCCN(Cc3cccc4c3OCCO4)C2)n1` (stereo not given), the INHIBITION was 38.8%.
As for `O=C(c1cscn1)N1CCC2(COc3ncccc3S(=O)(=O)N2)C1` (stereo not given), the INHIBITION was 48.2%.
For the compound `O=C(NCc1nccn1CCc1ccccc1)NCC1CCC1`, the INHIBITION turned out to be 44.5%.
Consider `CN(C)c1cc(C(=O)N2CCCN(Cc3nccn3C)CC2)ccn1`, for which the INHIBITION is 29.2%.
Turning to `CCn1ccc(NC(=O)CN2C(=O)C(C)(C)c3ccccc32)n1`, the INHIBITION is listed as 23.1%.
With `CC(C)n1c(=O)[nH]c2cn(-c3ccccc3)c(=O)n21`, the INHIBITION is recorded as 6.32%.
In the case of `Cc1cnc2n(c1=O)CC(C(=O)Nc1ccon1)CS2` (stereo not given), the INHIBITION was determined as 61.5%.
Consider `CC1(C(=O)N2CCOCC2)CN(Cc2ccccn2)CCO1` (stereo not given), for which the INHIBITION was 44.4%.
Consider `CSc1cccc(CN(C)C(=O)c2cccc(C3CCCNC3)c2)c1` (stereo not given), for which the INHIBITION is listed as 60.4%.
`Cc1ccc(C(C)N(C)Cc2nc3c(cnn3C)c(=O)[nH]2)s1` (stereo not given): the INHIBITION was determined as -30.38%.
As for `O=c1ccc2c(n1Cc1cccnc1)CCN(Cc1ccoc1)CC2`, the INHIBITION is listed as -110%.
In the case of `CCc1cc(N(C)CCc2c(C)n[nH]c2C)ncn1`, the INHIBITION is listed as 23%.
For `CCS(=O)(=O)N1CCOC2(CCCN(c3ccc(C)nn3)C2)C1` (stereo not given), the INHIBITION amounted to 5.65%.
On to `CN(C)CCO[C@H]1CN(C(=O)c2ccc[nH]2)[C@@H]2COC[C@H]12`, for which the INHIBITION was found to be 7.65%.
As for `Nc1nnc(CCCNc2ncnc3c2CCN(C(=O)C2CC2)C3)s1`, the INHIBITION was -45%.
Turning to `Cc1ccc(-c2noc([C@@H]3Cc4nc[nH]c4CN3)n2)cc1`, the INHIBITION came to 36.2%.
For `CC(=O)NC1CCCN(c2ccc(C#N)cc2C(F)(F)F)C1` (stereo not given) the value was -17.9%; for `COCCN1CCC1c1cc(N)nc(C)n1` (stereo not given), 26.7%.
On to `CNS(=O)(=O)CC(=O)N(Cc1ccsc1)c1ccccc1`, for which the INHIBITION is given as -2.69%.
For the compound `O=C1CCOC[C@]2(CN(Cc3ccccc3)C[C@H]2c2ccccc2)N1`, the INHIBITION is reported as 37.1%.
For the compound `COc1ccc(OC)c(NC(=O)c2c(C)cn(C)c2CC(=O)O)c1`, the INHIBITION was 29%.
For the compound `Cc1nnc2n1CCN(C(=O)c1cn(-c3ccccc3)nn1)C2`, the INHIBITION worked out at -53.6%.
`N#Cc1c(Cl)nsc1NCC1(c2ccccc2)CCC1`: the INHIBITION is listed as 84%.
As for `Cn1cnc2c1CCN(Cc1nc(Cc3ccccc3)no1)C2`, the INHIBITION turned out to be 52.7%.
Turning to `CCC(C(=O)N(C)Cc1cc(-c2ccccc2)n[nH]1)n1cccn1` (stereo not given), the INHIBITION is 5.11%.
For `NCCn1nc(C2CCN(Cc3ccccc3Cl)C2)c2nccnc21` (stereo not given) the value was -49%; for `c1csc(CCC2CCCCN2Cc2noc(C3CC3)n2)c1` (stereo not given), 34.9%.
Consider `Cc1ccc(CN2CCC3(CC2)C(c2ccccc2)CC(=O)N3C)o1` (stereo not given), for which the INHIBITION came to 51.2%.
As for `CN(CCOc1ccc(C#N)cc1)CC1CCS(=O)(=O)C1` (stereo not given), the INHIBITION is recorded as 22.6%.
With `O=C(CN1C(=O)CCC1=O)NCC1(O)CCc2ccccc21` (stereo not given) the figure was 5.58%; with `CCOCc1nc(-c2ccc(F)cc2Cl)n(C2CCN(C)CC2)n1`, 8.51%.
On to `Cc1ccsc1C(=O)NC1CCN(c2cnn(C)c2)C1=O` (stereo not given), for which the INHIBITION was 65.5%.
Regarding `O=C(c1ccccn1)N1CCOC2(COCCN(Cc3cc[nH]n3)C2)C1` (stereo not given), the INHIBITION is listed as -95.7%.
With `COCC(=O)NCCC(=O)N1CCN(S(=O)(=O)c2cccc(Br)c2)CC1` the figure was 63.8%; with `C=C(C)COc1cccc(CNCCc2c[nH]cn2)c1`, 29.1%.
For `CCOCCN1CCN(Cc2nc(C3CC3)no2)CC1CC` (stereo not given) the value was 38.7%; for `CC(C)c1nn(C)c(N2CCOCC2)c1CNC(C)c1ccccn1` (stereo not given), 23.7%.
In the case of `CN(Cc1ccccc1)C(=O)CN1CCCC(Cn2cncn2)C1` (stereo not given), the INHIBITION is -25.9%.
Consider `CC(=O)N1CCCCC[C@@H]2[C@@H]1[C@H](c1cccc(F)c1)CN2C(C)=O`, for which the INHIBITION is recorded as 20.1%.
With `CC(=O)Nc1cccc2c1ccn2CC(=O)Nc1n[nH]c(CC(C)C)n1` the figure was 71.3%.
Take `Cc1ccc(CN2CC[C@H]3CO[C@H](CN(C)Cc4ccco4)[C@H]3C2)s1`: the INHIBITION is on record as 18.7%.
On to `CN(C)C(=O)C1CN(Cc2ccccn2)CCN(S(C)(=O)=O)C1` (stereo not given), for which the INHIBITION is listed as 89.3%.
As to `O=C(c1ccoc1)N1CCc2c(COCC3CC3)cncc2C1`, the INHIBITION came to 64.9%.
With `Cc1nc2ccccn2c1CC(=O)N[C@@H]1CC[C@@H](N2CCCC2)[C@@H]1O`, the INHIBITION is listed as -6.92%.
As for `COCC1CC2(CCN(CC3CC3)CC2)CN1Cc1csc(C)n1` (stereo not given), the INHIBITION worked out at 37.8%.
Turning to `C[C@@H](O)CNC(=O)c1nc(CC(=O)Nc2cccc(C(F)(F)F)c2)no1`, the INHIBITION came out at 29.9%.
With `COCC1CN(Cc2ccc3c(c2)OCO3)Cc2ncn(C)c21` (stereo not given) the figure was 38.2%; with `CCc1ccc(CN(CCCn2ccnc2)Cc2ccc(C)s2)o1`, 52.3%.
For `CCN(CC)C(=O)c1cc(C2CCCN2C)ccn1` (stereo not given) the value was 47.2%; for `CCn1cnnc1CNS(=O)(=O)N1CCCC1c1ccco1` (stereo not given), -120%; for `COCCNC(=O)[C@H]1C[C@@H]2CCN(c3ncccn3)C[C@H]2O1`, -56.7%.
As to `O=C1CC2(CCN(C(=O)C3CCCCC3)C2)Nc2ccccc2N1` (stereo not given), the INHIBITION is recorded as 28.4%.
Turning to `CC(NCc1ccc(OCC(N)=O)cc1)c1ccc(Cl)c(Cl)c1` (stereo not given), the INHIBITION is -6.91%.
Turning to `N#Cc1cccc(OCCN2CCn3c(nnc3C3CC3)C2)c1`, the INHIBITION is -1.14%.
Consider `Fc1ccccc1CN1C[C@@H]2CN(Cc3cccnc3)CCO[C@@H]2C1`, for which the INHIBITION is 27.5%.
For the compound `CCc1ncnc2c1CCN(C(=O)c1ccncc1F)CC2`, the INHIBITION is reported as -49.3%.
For `COc1cccc(C(=O)N2CCC(Nc3ccc(C)nn3)CC2)c1`, the INHIBITION worked out at 21.5%.
In the case of `COc1ccccc1OCCN1CCCCC1Cn1cncn1` (stereo not given), the INHIBITION was found to be 79.5%.
`CC(C)(C)OC(=O)N1CCCN(Cc2ccon2)c2ccccc21`: the INHIBITION was 83.6%.
For the compound `Cc1cccnc1C(=O)N1CCC(Cc2cnc3[nH]ccc3c2)CC1`, the INHIBITION is 44.8%.
In the case of `NC(=O)N1CCC2(CC1)CC(=O)N(CC1CCCO1)c1ccccc12` (stereo not given), the INHIBITION turned out to be 54.3%.
For `CC(C)N(C(=O)N1CCn2cncc2C1)C(C)C`, the INHIBITION is on record as 52.2%.
For `CCOc1ccccc1CC(=O)N1CCCC(c2ncc[nH]2)C1` (stereo not given) the value was 19.7%; for `CCN1CCN(c2ccccc2NC(=O)NCc2ccon2)CC1`, 50.4%; for `CC(C)(C)CN(CCC#N)Cn1cc(Cl)cn1`, 40.7%.
With `Cn1cc(-c2csc(N3CCCCCC3)n2)cn1`, the INHIBITION came to 79.8%.
For `CC(C)N1CC(C(=O)NCc2cccnc2-n2cccn2)CC1=O` (stereo not given), the INHIBITION amounted to 6.2475%.
As to `O=C(NC1CCOCC1)c1cccc(C2CCCNC2)c1` (stereo not given), the INHIBITION is 27.7%.
As for `Cc1ccc(C(=O)N2C[C@@H]3CCCO[C@@H]3[C@H](N(C)Cc3ccco3)C2)o1`, the INHIBITION was -7.59%.
With `Cn1nnc2c1CCN(Cc1ccncc1)C2COCC1CC1` (stereo not given) the figure was 35.4%.
